PubChem BioAssay AID493027 (The Scripps Research Institute Molecular Screening Center, 2011)
Out of some 2,000 compounds screened, about 45 (2%) were called active. The full list was thinned out, with actives kept by preference. Unmarked numbers belong to inactive results.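 How the source made its calls: active means inhibition above the screen-wide mean inhibition plus 3 SD (cut at about 44% in these data); inactive means the rest.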

molecular target: Perilipin-1 (Homo sapiens) + 1-acylglycerol-3-phosphate O-acyltransferase ABHD5 (Homo sapiens) (UniProt O60240+Q8WTS1); assay: blockers of ABHD5 binding to perilipin-1 – cell lysate, split luciferase complementation, luminescence, NIH validation set, pilot screen (AID 493027);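 on inhibition: 0% = DMSO wells with the 100% control not disclosed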; conditions: split G. princeps luciferase complementation, 4 h; at 7.9 µM, hits give high values
Sequence (O60240 whole entry, looked up): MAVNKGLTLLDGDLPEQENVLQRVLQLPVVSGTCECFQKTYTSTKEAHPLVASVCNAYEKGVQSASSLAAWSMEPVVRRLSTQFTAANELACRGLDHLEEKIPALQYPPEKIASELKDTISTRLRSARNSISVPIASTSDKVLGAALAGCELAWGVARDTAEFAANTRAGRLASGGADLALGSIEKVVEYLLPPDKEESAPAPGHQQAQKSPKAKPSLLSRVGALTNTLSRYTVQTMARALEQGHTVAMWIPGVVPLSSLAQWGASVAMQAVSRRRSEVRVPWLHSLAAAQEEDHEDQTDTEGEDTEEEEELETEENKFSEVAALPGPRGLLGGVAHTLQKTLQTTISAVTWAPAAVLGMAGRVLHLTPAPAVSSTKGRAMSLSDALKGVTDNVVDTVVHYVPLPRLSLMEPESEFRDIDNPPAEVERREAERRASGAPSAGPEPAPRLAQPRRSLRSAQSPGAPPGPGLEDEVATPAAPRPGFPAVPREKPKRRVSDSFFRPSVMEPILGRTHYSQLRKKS
Sequence (Q8WTS1 whole entry, looked up): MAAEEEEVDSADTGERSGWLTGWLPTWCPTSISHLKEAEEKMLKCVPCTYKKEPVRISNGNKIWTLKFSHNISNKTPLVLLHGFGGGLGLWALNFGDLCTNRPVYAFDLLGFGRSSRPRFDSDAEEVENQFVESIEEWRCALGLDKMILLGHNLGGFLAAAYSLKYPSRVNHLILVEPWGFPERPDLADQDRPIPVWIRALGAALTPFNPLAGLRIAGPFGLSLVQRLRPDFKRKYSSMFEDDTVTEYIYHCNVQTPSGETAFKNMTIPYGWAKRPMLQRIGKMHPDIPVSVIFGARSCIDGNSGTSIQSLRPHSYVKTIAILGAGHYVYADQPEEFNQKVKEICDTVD

Going from COc1ccc(CCN=CC2=C(O)CC(C)(C)CC2=O)cc1 to COc1ccc(CCN=C(N)C(C)c2ccccc2)cc1OC (stereo not drawn), the inhibition falls from -4.85% to -12.2%.

Going from CC(=O)Nc1ccc(CN2CCN(C3CCCCC3)C(CCO)C2)cc1 (stereo not drawn) to OCCC1CN(Cc2nc(-c3ccccc3)cs2)CCN1Cc1ccc(F)cc1 (stereo not drawn), the inhibition rises from -3.02% to -1.6%.

First: CC(=O)N[C@@H](CS)C(=O)O
Second: CC(C)(C)C(=O)NC(=S)Nc1sc2c(c1C(N)=O)CCC2
The inhibition of the first is lower: -18.8% for the first, 1.49% for the second.

Going from Cc1ccc(NC(=O)CSc2nc(O)c(Cc3ccccc3)c(=O)n2-c2ccccc2)cc1 to CC(CCc1ccccc1)NC(=O)/C=C/c1ccccc1 (stereo not drawn), the inhibition falls from 5.86% to 2.76%.

First: COc1ccc(/C=C/C(=O)Nc2ccccc2C(=O)O)cc1OC
Second: O=C(/C=C/c1ccccc1)NC(=O)c1ccccc1O
The inhibition of the first is lower: -6.48% for the first, 4.79% for the second.

Compared with COc1ccc(C(=O)Oc2ccc3c(C)cc(=O)oc3c2C(C)=O)cc1, COc1ccc(C2OC(=O)Cc3cc(OC)c(OC)cc32)cc1 (stereo not drawn) is lower in inhibition: 0.69% for the first, -1.64% for the second.

Compared with CC(C)C(=O)Nc1c(O)c2ccccc2[nH]c1=O, COC(=O)C1=C(C)NC(C)=C([N+](=O)[O-])C1c1ccccc1C(F)(F)F (stereo not drawn) is higher in inhibition: -16.2% for the first, 1.42% for the second.

Going from CCOC(=O)C1=C(C)NC(C)=C(C(=O)OC)C1c1cccc([N+](=O)[O-])c1 (stereo not drawn) to O=C(O)c1ccc(C(=O)C(=O)c2ccccc2)cc1, the inhibition falls from 8.95% to -8.11%.

Compared with COc1cc2c(cc1OC)-c1cc(OCc3ccccc3Cl)nc(=O)n1CC2, Cn1cc(/C=C/C(=O)c2ccccc2)c2ccccc21 is lower in inhibition: 15.9% for the first, 13.9% for the second.

First: N/C(=N\OC(=O)/C=C/c1ccccc1)c1ccc(Br)cc1
Second: O=C(CCCCCCCC(=O)c1ccccc1)c1ccccc1
The inhibition of the first is lower: -13% for the first, -5.61% for the second.

Compared with Cc1ccc2[nH]c3c(c2c1)CN(C)CC3, Cc1ccc(S(=O)(=O)N[C@@H](C)C(=O)N2CCC(C(=O)N3CCC[C@H]3C(=O)O)CC2)cc1 is lower in inhibition: -2.27% for the first, -8.3% for the second.

With COC(=O)[C@@H](N)CS the inhibition was 65.9% (active).
For COc1ccc(/C=C\C(=O)c2c(O)ccc3c(C)cc(=O)oc23)cc1OC, the inhibition was 62.7% (active).
For COC(=O)C1=C(C)NC(C)=C(C(=O)OC)C1c1ccccc1[N+](=O)[O-], the inhibition was “active”.
For O=C(/C=C/Sc1ccccc1)c1ccccc1, the inhibition was 81.5% (active).
With O=C(/C=C/c1ccccc1)/C=C/c1ccccc1 the inhibition was 88.9% (active).
With O=C(/C=C/c1ccccc1)c1ccccc1 the inhibition was 61.4% (active).
